An excerpt weighted towards active compounds, which were near 6.5% of everything screened.
LASV entry inh: Lassa virus entry inhibition; Lassa virus pseudotype entry inhibition, cell reporter; Potency, µM (doses to about 37.9 µM), without a hit: at the top dose activity change, negative = inhibition, most hits filed as inhibitors; actives 1.2% (n = 300,000); calls by dose curve; tested in HEK293 cells; also: potency is read from the fitted curve at half-maximal effect; nearly all actives have a fitted effect of over 50% in size
Vaccinia mCherry: vaccinia inhibition (mCherry reporter) | Vaccinia virus mCherry reporter infection, fluorescence | Potency, µM (titrated, usually from 36.5 µM), inactives show at the top dose activity change, negative = inhibition, usual class: inhibitors | actives 0.63% (n = 310,000) | AID 720579; calls by dose curve; tested in A549 cells; also: potency is read from the fitted curve at half-maximal effect; nearly all actives have a fitted effect of over 35% in size
VACV Venus inh: vaccinia inhibition (Venus reporter). Vaccinia virus Venus reporter expression, fluorescence. Potency, µM (top dose mostly 36.5 µM), inactives show at the highest dose activity change, negative = inhibition, most hits filed as inhibitors. actives 0.46% (n = 330,000). AID 720580; calls by dose curve; tested in A549 cells; also: potency is read from the fitted curve at half-maximal effect; nearly all actives have a fitted effect of over 30% in size
FMDV inh: antivirals against foot and mouth disease virus; FMDV antiviral cell-based qHTS; Potency, µM (top dose mostly 57.9 µM), inactives show at the top dose activity change, negative = inhibition, most hits filed as inhibitors; actives 1.2% (n = 410,000); AID 1159524; calls by dose curve; tested in HEK293T cells; also: read-out not given here; potency is read from the fitted curve at half-maximal effect; nearly all actives have a fitted effect of over 45% in size
MARV entry inh: Marburg virus entry inhibition | Marburg virus pseudotyped entry inhibition, cell reporter | Potency, µM (titrated, usually from 37.8 µM), for the others: at the top dose activity change, negative = inhibition, usual class: inhibitors | actives 1.8% (n = 300,000) | AID 540276; calls by dose curve; tested in HEK293 cells; also: potency is read from the fitted curve at half-maximal effect
HCMV inh: inhibitors of human cytomegalovirus; actives 4.5% (n = 410,000); activity change, negative = inhibition, % at 57.5 µM; HFF cells, HCMV-luciferase reporter, 72 h; hits give low values; AID 1259415; in the data active = activity change below about -60%; inconclusive = no clear call, values can overlap the other calls; inactive = above about -39%
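Screen run at 2 compound doses on HFFs infected with reporter HCMV, MOI 1 PFU/cell. Luciferase activity from cell lysates at 72 h post infection gave inhibition relative to buffer-only and Salinomycin wells.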
Starred values were filed as active, the others as inactive; ! = not active in a repeat; [ ] = remark or other dose. % is scaled to controls: 0 for no effect and ±100 for the full control effect.

`COc1ccccc1C(=O)Nc1nnc(S(=O)(=O)N2CCCCC2)s1` gave LASV entry inh -15%[46.1 µM], Vaccinia mCherry -12%, VACV Venus inh -11%, FMDV inh 11% and HCMV inh -73*!.
`Cc1cc(/C=C2\C(=O)NC(=O)N(c3ccc(Cl)cc3)C2=O)c(C)n1-c1sc2c(c1C#N)CCCC2` gave Vaccinia mCherry 0%, VACV Venus inh -2%, FMDV inh -10%, MARV entry inh 1% and HCMV inh 33.
CCCCCC(=O)N1C[C@H](O)[C@@H](n2cc(C3CC3)nn2)C[C@H]1c1ccc(OC)cc1 was read as LASV entry inh 5%[46.1 µM].
`COC(=O)c1ccccc1NCc1cc(=O)oc2cc(O)c(O)cc12` gave LASV entry inh inconclusive, Vaccinia mCherry 7.1µM*, VACV Venus inh inconclusive, FMDV inh -9%, MARV entry inh inconclusive and HCMV inh 0.
`COc1cc(OC)c(OC)cc1/C=C/c1cc(C(F)(F)F)[nH]c(=O)n1` gave LASV entry inh -7%[46.1 µM], Vaccinia mCherry -3%, VACV Venus inh -7%, FMDV inh inconclusive, MARV entry inh inconclusive and HCMV inh inconclusive.
COc1ccc(Cl)cc1NC(=O)NCCCl was read as LASV entry inh 8%, VACV Venus inh 10µM*, FMDV inh 6%, MARV entry inh 5% and HCMV inh -28.
`CC(C)(C)OC(=O)NCCCCc1cn(CC(=O)N2CCN(C(=O)OC(C)(C)C)CC2)nn1` gave Vaccinia mCherry -22%, VACV Venus inh -10%, FMDV inh -24% and HCMV inh -80*.
Screening O=C(O)CCc1ccc(-c2ccc(F)cc2)n1CC(=O)O returned LASV entry inh 14%, VACV Venus inh -14%, FMDV inh -13%, MARV entry inh 0% and HCMV inh -29.
O=C(CN1CCCN(Cc2cccc(F)c2)S1(=O)=O)Nc1ccc2c(c1)OCCO2 was read as LASV entry inh -12%[46.1 µM], Vaccinia mCherry -11%, VACV Venus inh -6%, FMDV inh -13% and HCMV inh -12.
Cc1ccc2c(c1)c(=O)c1ccccc1n2CCCC(=O)Nc1cc(Cl)ccc1C was read as LASV entry inh 1%[46.1 µM], Vaccinia mCherry -20%, VACV Venus inh -14%, FMDV inh -24% and HCMV inh 16.
For O=[N+]([O-])c1ccc(Cl)c(S(=O)(=O)/N=C(/c2ccccc2)N2CCOCC2)c1 the results were LASV entry inh inconclusive, Vaccinia mCherry inconclusive, VACV Venus inh -1%, FMDV inh -8%, MARV entry inh 3%[46.1 µM] and HCMV inh -105*.
Screening COc1cccc(N2CCN(Cc3nc4scc(-c5ccccc5)c4c(=O)[nH]3)CC2)c1 returned LASV entry inh inconclusive, Vaccinia mCherry inconclusive, VACV Venus inh inconclusive, FMDV inh inconclusive, MARV entry inh inconclusive and HCMV inh -61*.
For O=C1CC(c2ccccc2)Cc2nc(N3CCc4ccccc4C3)ncc21 (configuration not stated) the results were LASV entry inh 15µM*, FMDV inh -6%, MARV entry inh 15% and HCMV inh -26.
Screening COc1ccc(C(=O)C2CCCN(C/C=C/c3ccccc3OC)C2)c(OC)c1 (configuration not stated) returned LASV entry inh -12%[46.1 µM], Vaccinia mCherry -12%, VACV Venus inh -13%, FMDV inh -8%, MARV entry inh inconclusive and HCMV inh -61*.
For c1ccc2c(c1)OCC(C1=NCCN1)O2 (configuration not stated) the results were LASV entry inh 2.6µM*!, Vaccinia mCherry -10%, VACV Venus inh -10%, FMDV inh inconclusive, MARV entry inh inconclusive and HCMV inh 4.
Screening Cc1cc(=O)c(C(=O)N(C)CCc2ccccn2)c2n1-c1ccccc1SC(c1ccsc1)C2 (configuration not stated) returned Vaccinia mCherry 1%, VACV Venus inh 16% and FMDV inh -7%.
COc1ccc(N(C)C(=O)CCn2cnc3onc(-c4ccc(F)cc4)c3c2=O)c(OC)c1 was read as LASV entry inh -23%[46.1 µM], Vaccinia mCherry -4%, VACV Venus inh -1%, FMDV inh inconclusive and HCMV inh -10.
For CC(=O)c1cc(-c2ccccc2)n(CCC(=O)Nc2ccc(C(C)C)cc2)c1C the results were LASV entry inh inconclusive, Vaccinia mCherry inactive, VACV Venus inh -15%, FMDV inh inconclusive and HCMV inh 0.
For O=C(Nc1ccccc1)[C@@H]1CC=C[C@@H]2CCN(C3CC3)C(=O)[C@@H]21 the results were Vaccinia mCherry inactive and VACV Venus inh -6%.
For Cc1cc(C)c(NC(=O)CC(=O)c2ccccc2)c(Cl)c1 the results were LASV entry inh 22%[46.1 µM], Vaccinia mCherry inactive, VACV Venus inh 2%, FMDV inh -11%, MARV entry inh 4%[46.1 µM] and HCMV inh inconclusive.
`Cc1ccc2c(c1)c1c(c(=O)n(-c3cccc(Cl)c3)c(=O)n1CC(=O)N1CCCC1)n2C` gave LASV entry inh 4%[46.1 µM], Vaccinia mCherry 11%, VACV Venus inh 12%, FMDV inh -20% and HCMV inh 2.
Screening Cc1nc(N)nc(N)c1-c1ccc(Cl)c(Cl)c1 returned LASV entry inh 1µM*, Vaccinia mCherry 1µM*, VACV Venus inh 1µM*, FMDV inh -23%, MARV entry inh inconclusive and HCMV inh -98*.
For Cc1cc(N2CCCCC2)nc(NCc2ccccc2)n1 the results were LASV entry inh inconclusive, Vaccinia mCherry inconclusive, VACV Venus inh inconclusive, FMDV inh 32µM*, MARV entry inh 3.2µM* and HCMV inh -64*.
`COc1cccc(N2CCN(c3ncnc4onc(-c5ccc(F)cc5)c34)CC2)c1` gave LASV entry inh -6%[46.1 µM], Vaccinia mCherry 1%, VACV Venus inh 3%, FMDV inh -18% and HCMV inh 1.
For COc1ccccc1Nc1nc2c(S(=O)(=O)c3ccc(C(C)C)cc3)nnn2c2ccsc12 the results were LASV entry inh 22%[46.1 µM], Vaccinia mCherry -11%, VACV Venus inh -9%, FMDV inh -13% and HCMV inh 20.
`NC[C@@H]1O[C@H](O[C@H]2[C@H](O)[C@H](O[C@H]3[C@@H](O)[C@H](N)C[C@H](N)[C@H]3O[C@H]3O[C@H](CN)[C@H](O)[C@H](O)[C@H]3N)O[C@@H]2CO)[C@@H](N)[C@@H](O)[C@@H]1O` gave FMDV inh -15%[16.9 µM].
`COc1ccc(CC2=CC(=O)c3ccccc3C2=O)cc1` gave FMDV inh inconclusive and HCMV inh -97*.
`CC(C)NC(=O)C1CCN(C(=O)c2cc3sccc3n2Cc2ccc(Cl)cc2)CC1` gave Vaccinia mCherry -6%, VACV Venus inh -23%, FMDV inh 16µM* and MARV entry inh inconclusive.
`C[C@H](NC(=O)N1CCn2c1nc1ccccc12)C(=O)NC1CC1` gave FMDV inh -12% and HCMV inh 0.
`Cc1ccc2cccc(OCC(=O)Nc3cccc(S(=O)(=O)N4CCCC4)c3)c2n1` gave LASV entry inh inconclusive, Vaccinia mCherry -18%, VACV Venus inh -28%, FMDV inh 40µM*, MARV entry inh inconclusive and HCMV inh -18.

Assay outcomes deposited in PubChem BioAssay by National Center for Advancing Translational Sciences (NCATS).
